Measured values reported in PubChem BioAssay.
Calls of active or inactive are those of the source. Unless noted, the rule behind the calls is not given here.

Experiments:
[1] = anti-His antibody binders, primary screen, artefact control for SMM control protein annotation, biochemical, small-molecule microarray, 635 nm fluorescence (AID 1128); details: anti-His Alexa647 antibody binding, higher = more signal;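 note: score merges feature fluorescence with signal-to-noise for each printed compound spot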
[2] = test system: Human papillomavirus type 1a E7 protein (residues 1-88); assay: HPV1a E7 small-molecule binders, primary screen, biochemical, small-molecule microarray, residues 1-88, 635 nm (AID 1129); details: small-molecule microarray binding, fluorescence 635 nm; higher = more signal
[3] = molecular target: Focal adhesion kinase 1 (Homo sapiens) (UniProt Q05397); assay: small-molecule microarray binders of FAK, primary screen, biochemical, 635/667 nm fluorescence, BSA, DTT (AID 1130); details: PTK2 binding, 635 nm fluorescence, higher = more signal;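 note: composite of spot emission at 667 nm and signal to noise over triplicate slides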
Chain of Focal adhesion kinase 1 (Homo sapiens) (Q05397 whole entry, looked up): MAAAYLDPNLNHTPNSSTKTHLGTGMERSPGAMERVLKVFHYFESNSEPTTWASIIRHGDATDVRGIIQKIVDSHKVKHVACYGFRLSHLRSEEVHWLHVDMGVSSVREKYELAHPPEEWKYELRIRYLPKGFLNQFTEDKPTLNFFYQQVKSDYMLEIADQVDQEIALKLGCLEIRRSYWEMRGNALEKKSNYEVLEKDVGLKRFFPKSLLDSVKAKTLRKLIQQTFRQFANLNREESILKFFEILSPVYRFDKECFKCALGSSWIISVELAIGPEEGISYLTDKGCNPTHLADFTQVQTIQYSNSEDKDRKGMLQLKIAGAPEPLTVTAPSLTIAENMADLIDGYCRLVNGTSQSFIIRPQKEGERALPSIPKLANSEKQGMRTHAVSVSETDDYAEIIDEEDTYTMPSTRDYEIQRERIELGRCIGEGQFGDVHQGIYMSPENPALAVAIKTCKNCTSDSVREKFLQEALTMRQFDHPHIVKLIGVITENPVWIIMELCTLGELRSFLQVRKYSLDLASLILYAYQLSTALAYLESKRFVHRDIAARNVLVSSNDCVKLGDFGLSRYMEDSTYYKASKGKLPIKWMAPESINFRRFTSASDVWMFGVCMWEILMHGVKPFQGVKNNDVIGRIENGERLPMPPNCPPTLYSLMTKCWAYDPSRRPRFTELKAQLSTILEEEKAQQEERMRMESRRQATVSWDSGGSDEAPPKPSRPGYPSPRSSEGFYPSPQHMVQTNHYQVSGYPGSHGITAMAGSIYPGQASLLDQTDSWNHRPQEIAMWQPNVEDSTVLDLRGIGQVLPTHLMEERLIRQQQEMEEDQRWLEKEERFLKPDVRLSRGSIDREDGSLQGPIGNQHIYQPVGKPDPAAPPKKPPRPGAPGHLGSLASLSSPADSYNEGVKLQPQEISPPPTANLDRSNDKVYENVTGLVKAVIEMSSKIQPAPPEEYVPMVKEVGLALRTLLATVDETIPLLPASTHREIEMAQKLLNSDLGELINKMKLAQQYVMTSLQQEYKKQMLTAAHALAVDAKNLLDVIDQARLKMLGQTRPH

[4] = test system: Fibrinogen (Alexa647-labelled); assay: fibrinogen binders on compound microarrays, profiling panel, artefact control for SMM control-protein annotation, biochemical, small-molecule microarray, 635/667 nm fluorescence (AID 1131); details: fibrinogen-A647 binding fluorescence, higher = more signal;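 note: z-score merges 667 nm fluorescence with per-spot signal-to-noise over triplicate slides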
[5] = molecular target: Follistatin (Homo sapiens) (UniProt P19883); assay: follistatin binders on small-molecule microarrays, primary screen, biochemical, small-molecule microarray, 635/667 nm fluorescence (AID 1132); details: FST binding, 635 nm fluorescence, higher = more signal
Chain of Follistatin (Homo sapiens) (P19883 whole entry, looked up): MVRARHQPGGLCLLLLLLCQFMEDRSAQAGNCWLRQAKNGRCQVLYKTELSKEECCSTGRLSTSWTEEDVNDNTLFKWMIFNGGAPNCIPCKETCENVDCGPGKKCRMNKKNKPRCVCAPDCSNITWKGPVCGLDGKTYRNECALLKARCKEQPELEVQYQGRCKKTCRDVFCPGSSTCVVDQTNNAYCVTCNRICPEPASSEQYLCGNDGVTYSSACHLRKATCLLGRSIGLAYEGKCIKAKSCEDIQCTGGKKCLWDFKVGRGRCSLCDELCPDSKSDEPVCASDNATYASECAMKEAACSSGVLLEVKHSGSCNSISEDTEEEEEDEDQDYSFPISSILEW

[6] = molecular target: Fibroblast growth factor 2 (Homo sapiens) (UniProt P09038); assay: FGF2 binders on small-molecule microarrays, primary screen, biochemical, small-molecule microarray, 635/667 nm fluorescence (AID 1133); details: small-molecule microarray binding, FGF2, fluorescence 635/667; higher = more signal
Chain of Fibroblast growth factor 2 (Homo sapiens) (P09038 whole entry, looked up): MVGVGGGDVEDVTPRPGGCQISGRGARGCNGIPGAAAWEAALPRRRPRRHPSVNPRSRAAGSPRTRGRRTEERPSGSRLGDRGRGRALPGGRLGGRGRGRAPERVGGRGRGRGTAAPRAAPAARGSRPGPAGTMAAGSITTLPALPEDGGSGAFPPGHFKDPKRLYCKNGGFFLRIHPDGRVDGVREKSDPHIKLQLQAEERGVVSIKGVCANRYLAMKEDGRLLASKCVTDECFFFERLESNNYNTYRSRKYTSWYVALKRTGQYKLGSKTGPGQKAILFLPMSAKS

[7] = mitochondrial membrane potential change in A549 cells, profiling panel, cell-based, JC-1 fluorescence, basal, 24 h, 100 nL (AID 1138); details: higher = more signal;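 note: A549 lung adenocarcinoma cells under basal conditions with no added stimulus; test concentration not given here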
Lefty1 = Lefty1 binders on small-molecule microarrays, primary screen, biochemical, small-molecule microarray, 635/667 nm fluorescence (AID 1139); details: small-molecule microarray binding, fluorescence 635/667; higher = more signal
[8] = test system: wheat germ agglutinin (Triticum aestivum), Alexa647-labelled; assay: wheat germ agglutinin binders on compound microarrays, profiling panel, artefact control for SMM control-protein annotation, biochemical, small-molecule microarray, 635/667 nm fluorescence (AID 1140); details: WGA-A647 binding, 635 nm fluorescence, higher = more signal;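 note: score merges 667 nm feature emission with signal to noise over triplicate slides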
[9] = molecular target: Luciferin 4-monooxygenase (Photinus pyralis) (UniProt P08659); assay: firefly luciferase enzyme inhibitors, primary screen, biochemical, luminescence, purified enzyme, 2006 set (AID 1141); details: SteadyGlo luminescence, 30 min, higher = more signal, called active from +8 up or from −8 down;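 note: cell-free assay with purified firefly luciferase at 100 ng per well in PBS; test concentration not given here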
Chain of Luciferin 4-monooxygenase (Photinus pyralis) (P08659 whole entry, looked up): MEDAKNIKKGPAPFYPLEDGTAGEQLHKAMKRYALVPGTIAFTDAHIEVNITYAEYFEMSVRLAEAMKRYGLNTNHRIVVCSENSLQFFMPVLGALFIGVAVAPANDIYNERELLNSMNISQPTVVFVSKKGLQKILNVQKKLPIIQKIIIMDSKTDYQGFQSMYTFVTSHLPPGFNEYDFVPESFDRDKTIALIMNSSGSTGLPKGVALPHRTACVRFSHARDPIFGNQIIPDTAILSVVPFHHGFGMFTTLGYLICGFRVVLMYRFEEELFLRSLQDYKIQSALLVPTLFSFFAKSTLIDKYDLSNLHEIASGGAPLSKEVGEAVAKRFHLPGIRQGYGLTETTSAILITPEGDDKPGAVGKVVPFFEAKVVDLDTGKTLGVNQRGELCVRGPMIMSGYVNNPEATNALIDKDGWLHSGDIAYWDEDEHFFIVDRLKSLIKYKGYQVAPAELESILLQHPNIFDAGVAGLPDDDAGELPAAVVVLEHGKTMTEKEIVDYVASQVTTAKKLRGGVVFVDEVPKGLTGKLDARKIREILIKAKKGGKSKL

[10] = test system: Wnt5a (protein binding on small-molecule microarray); assay: Wnt5a binders on small-molecule microarray, primary screen, biophysical, 635/667 nm fluorescence (AID 1142); details: 635 nm fluorescence, higher = more signal;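 note: fluorescence read at 667 nm with signal to noise per printed feature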
[11] = cell viability in Huh7 cells, primary screen, cytotoxicity control for HCV replication inhibitor project, CellTiter-Glo luminescence, basal, 48 h (AID 1143); details: Huh7 HCV replicon, higher = more signal, called active from +8 up or from −8 down;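 note: Huh7 hepatoma cells carrying a hepatitis C replication reporter with no stimulus; test concentration not given here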
[12] = P. aeruginosa biofilm formation inhibitors, primary screen, PAO1 strain, BacTiter-Glo luminescence, LB-PBS (AID 1144); details: 12 h, higher = more signal
[13] = CREB reporter modulators without forskolin, primary screen, cell-based, PC12, CRE-LacZ reporter, unstimulated (AID 1145); details: no forskolin, luminescence, 4.5 h, higher = more signal, called active from +8 up or from −8 down
[14] = CREB reporter modulators under forskolin, primary screen, cell-based, PC12, CRE-LacZ reporter, forskolin-stimulated (AID 1146); details: luminescence, 4.5 h, higher = more signal, called active from +8 up or from −8 down;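 note: PC12 cells with 6xCRE LacZ reporter stimulated by forskolin 10 µM; beta-galactosidase reporter signal reflecting CREB driven transcription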
[15] = molecular target: Streptavidin (Streptomyces avidinii) (UniProt P22629); assay: streptavidin binders on small-molecule microarray, primary screen, artefact control for SMM compound annotation, biophysical, 635/667 nm fluorescence (AID 1147); details: streptavidin binding, higher = more signal;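 note: signal reflects streptavidin binding to arrayed compounds as a control protein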
Chain of Streptavidin (Streptomyces avidinii) (P22629 whole entry, looked up): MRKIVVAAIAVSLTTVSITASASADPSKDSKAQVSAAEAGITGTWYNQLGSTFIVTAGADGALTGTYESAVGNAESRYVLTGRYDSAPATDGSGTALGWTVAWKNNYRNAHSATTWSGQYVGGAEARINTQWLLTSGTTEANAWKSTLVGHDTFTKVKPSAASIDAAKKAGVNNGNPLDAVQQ

[16] = small-molecule binders of probe aInhba, primary screen, biochemical, small-molecule microarray, 635/667 nm fluorescence (AID 1148); details: higher = more signal;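 note: score merges 667nm spot fluorescence with signal-to-noise for antibody binding to printed compounds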
Torsin-1A (Homo sapiens) [17] = molecular target: Torsin-1A (Homo sapiens) (UniProt O14656); assay: torsin A binders from cell lysate, primary screen, small-molecule microarray, wild-type, 635/667 nm (AID 1149); details: COS7 hTOR1A-WT lysate, 635 nm fluorescence, higher = more signal
Chain of Torsin-1A (Homo sapiens) (O14656 whole entry, looked up): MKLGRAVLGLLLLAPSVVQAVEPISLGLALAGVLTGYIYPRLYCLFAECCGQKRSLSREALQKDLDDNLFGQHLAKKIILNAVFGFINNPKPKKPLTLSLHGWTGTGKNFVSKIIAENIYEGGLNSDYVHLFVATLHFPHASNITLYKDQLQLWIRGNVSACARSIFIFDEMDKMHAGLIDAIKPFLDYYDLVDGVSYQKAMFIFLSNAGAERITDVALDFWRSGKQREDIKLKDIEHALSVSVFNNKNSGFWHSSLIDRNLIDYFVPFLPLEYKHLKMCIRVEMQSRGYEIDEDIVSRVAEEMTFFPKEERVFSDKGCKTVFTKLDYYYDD

Torsin-1A (Homo sapiens) [18] = molecular target: Torsin-1A (Homo sapiens) (UniProt O14656); assay: small-molecule binders of mutant TOR1A in lysate, primary screen, cell lysate, small-molecule microarray, COS7 lysate, 635/667 nm fluorescence (AID 1150); details: COS7 hTOR1A mutant lysate, 635 nm fluorescence, higher = more signal;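 note: score pools 667 nm emission and signal to noise measuring lysate protein binding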
[19] = test system: Sonic hedgehog protein (Shh); assay: small-molecule binders of Shh protein, primary screen, biochemical, small-molecule microarray, 635/667 nm fluorescence (AID 1151); details: small-molecule microarray binding, 635 nm fluorescence; higher = more signal;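 note: Shh protein binding to compounds spotted on small-molecule microarray slides; score combines spot fluorescence intensity with signal-to-noise across triplicate slides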

**Q.** Which results are given for `COC(=O)c1ccc(C#CC(NP(=O)(c2ccccc2)c2ccccc2)c2ccccc2)cc1` (stereo not given)?
**A.** composite z-score [1]: 0.15; composite z-score [2]: 1.18; composite z-score [3]: 0.671; composite z-score [4]: 0.963; composite z-score [5]: 1.41; composite z-score [6]: -0.0037; z-score [7]: 1.53; composite z-score (Lefty1): 0.468; composite z-score [8]: 1.43; z-score [9]: 0.853 (inactive); composite z-score [10]: -0.0176; z-score [11]: -0.351 (inactive); z-score [12]: 0.107 (inactive); z-score [13]: -0.372 (inactive); z-score [14]: 1.24 (inactive); composite z-score [15]: 2.13; composite z-score [16]: 0.103; composite z-score (Torsin-1A (Homo sapiens) [17]): -0.497; composite z-score (Torsin-1A (Homo sapiens) [18]): -0.199; composite z-score [19]: 0.918

**Q.** With `CCCCCCc1nc(-c2cc(C)c(OC)c(C)c2)cc2c1[Si](C(C)C)(C(C)C)O[C@H]2c1ccccc1` as the compound, how does the composite z-score [1] read?
**A.** -0.36

**Q.** What about the composite z-score [2] of the same compound?
**A.** -0.341

**Q.** And the composite z-score [3]?
**A.** -0.272

**Q.** And the composite z-score [4]?
**A.** -0.399

**Q.** And the composite z-score [5]?
**A.** 0.0128

**Q.** What about the composite z-score [6] of the same compound?
**A.** -0.683

**Q.** And the z-score [7]?
**A.** -0.705

**Q.** And the composite z-score (Lefty1)?
**A.** -0.0906

**Q.** And the composite z-score [8]?
**A.** -0.372

**Q.** What about the z-score [9] of the same compound?
**A.** 0.844 (inactive)

**Q.** And the composite z-score [10]?
**A.** -0.452

**Q.** What about the z-score [11] of the same compound?
**A.** -0.59 (inactive)

**Q.** And the z-score [12]?
**A.** 0.368 (inactive)

**Q.** What about the z-score [13] of the same compound?
**A.** -0.244 (inactive)

**Q.** What about the z-score [14] of the same compound?
**A.** -0.272 (inactive)

**Q.** And the composite z-score [15]?
**A.** 0.0741

**Q.** What about the composite z-score [16] of the same compound?
**A.** -0.121

**Q.** What about the composite z-score (Torsin-1A (Homo sapiens) [17]) of the same compound?
**A.** -1.48

**Q.** And the composite z-score (Torsin-1A (Homo sapiens) [18])?
**A.** -1.07

**Q.** What about the composite z-score [19] of the same compound?
**A.** -0.162

**Q.** Which composite z-score [1] does the source give for `Cc1ccc(S(=O)(=O)N2[C@@H](c3ccccc3)C(C(=O)O)=CC[C@H]2c2ccccc2)cc1` here?
**A.** -0.247

**Q.** And the composite z-score [2]?
**A.** 0.699

**Q.** What about the composite z-score [3] of the same compound?
**A.** 0.431

**Q.** And the composite z-score [4]?
**A.** 0.175

**Q.** What about the composite z-score [5] of the same compound?
**A.** -0.12

**Q.** And the composite z-score [6]?
**A.** -0.158

**Q.** And the z-score [7]?
**A.** -1.38

**Q.** What about the composite z-score (Lefty1) of the same compound?
**A.** 0.0236

**Q.** And the composite z-score [8]?
**A.** 0.33

**Q.** What about the z-score [9] of the same compound?
**A.** 0.838 (inactive)

**Q.** And the composite z-score [10]?
**A.** 0.105

**Q.** And the z-score [11]?
**A.** -0.498 (inactive)

**Q.** What about the z-score [12] of the same compound?
**A.** 0.0815 (inactive)

**Q.** What about the z-score [13] of the same compound?
**A.** 0.0707 (inactive)

**Q.** And the z-score [14]?
**A.** -0.303 (inactive)

**Q.** What about the composite z-score [15] of the same compound?
**A.** 0.263

**Q.** And the composite z-score [16]?
**A.** 0.0631

**Q.** What about the composite z-score (Torsin-1A (Homo sapiens) [17]) of the same compound?
**A.** 0.195

**Q.** What about the composite z-score (Torsin-1A (Homo sapiens) [18]) of the same compound?
**A.** -0.0024

**Q.** What about the composite z-score [19] of the same compound?
**A.** -0.497

**Q.** What does the source list for `COCCCNC(=O)[C@@H]1c2ccccc2C(=O)N(CC23CC4CC(CC(C4)C2)C3)[C@H]1c1ccc(CO)cc1`?
**A.** composite z-score [1]: -0.348; composite z-score [2]: 0.816; composite z-score [3]: 0.412; composite z-score [4]: -0.434; composite z-score [5]: 1.39; composite z-score [6]: 0.875; z-score [7]: -0.648; composite z-score (Lefty1): 0.19; composite z-score [8]: 0.728; z-score [9]: 0.438 (inactive); composite z-score [10]: 1.01; z-score [11]: -4.78 (inactive); z-score [12]: -0.689 (inactive); z-score [13]: -0.0259 (inactive); z-score [14]: -1.07 (inactive); composite z-score [15]: -0.269; composite z-score [16]: 0.266; composite z-score (Torsin-1A (Homo sapiens) [17]): 0.306; composite z-score (Torsin-1A (Homo sapiens) [18]): 0.262; composite z-score [19]: 1.03

**Q.** Which results are given for `COc1ccc([Si](C)(C)[C@@H]2[C@@H](CC(=O)N(CCO)Cc3ccccc3)O[C@]3(C(=O)N(Cc4cccc(N5CCC5=O)c4)c4ccccc43)[C@H]2C)cc1`?
**A.** composite z-score [1]: 0.863; composite z-score [2]: 1.1; composite z-score [3]: 0.545; composite z-score [4]: -0.0806; composite z-score [5]: 1.3; composite z-score [6]: 1.4; z-score [7]: -0.282; composite z-score (Lefty1): 1.49; composite z-score [8]: 0.163; z-score [9]: 0.352 (inactive); composite z-score [10]: 0.0348; z-score [11]: -5.72 (inactive); z-score [12]: 0.765 (inactive); z-score [13]: 0.236 (inactive); z-score [14]: 0.398 (inactive); composite z-score [15]: -0.287; composite z-score [16]: 0.0301; composite z-score (Torsin-1A (Homo sapiens) [17]): 0.0525; composite z-score (Torsin-1A (Homo sapiens) [18]): -0.009; composite z-score [19]: 1.81

**Q.** With `O=C1C2C=CC(C(O)c3ccccc3)N(n3cnnc3)C2C(=O)N1Cc1ccccc1` (stereo not given) as the compound, how does the composite z-score [1] read?
**A.** 0.0968

**Q.** What about the composite z-score [2] of the same compound?
**A.** 0.561

**Q.** And the composite z-score [3]?
**A.** 0.321

**Q.** What about the composite z-score [4] of the same compound?
**A.** 0.249

**Q.** And the composite z-score [5]?
**A.** 0.438

**Q.** What about the composite z-score [6] of the same compound?
**A.** -0.0128

**Q.** What about the z-score [7] of the same compound?
**A.** 0.348

**Q.** And the composite z-score (Lefty1)?
**A.** -0.497

**Q.** And the composite z-score [8]?
**A.** -0.164

**Q.** And the z-score [9]?
**A.** -1.55 (inactive)

**Q.** And the composite z-score [10]?
**A.** 0.068

**Q.** What about the z-score [11] of the same compound?
**A.** 0.455 (inactive)

**Q.** And the z-score [12]?
**A.** -1.43 (inactive)

**Q.** And the z-score [13]?
**A.** 0.822 (inactive)

**Q.** And the z-score [14]?
**A.** -0.5 (inactive)

**Q.** And the composite z-score [15]?
**A.** 0.266

**Q.** And the composite z-score [16]?
**A.** 0.241

**Q.** What about the composite z-score (Torsin-1A (Homo sapiens) [17]) of the same compound?
**A.** 0.148

**Q.** What about the composite z-score (Torsin-1A (Homo sapiens) [18]) of the same compound?
**A.** -0.457

**Q.** And the composite z-score [19]?
**A.** -0.189
